Results from PubChem BioAssay (NCI).
The panel holds about 83,000 compounds, 20% with a hit somewhere; the sample as a whole holds those more often.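 Treatment: one concentration, 48 hours, 96-well format. Scoring: percent growth, with anything below 10 considered active.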 Values without a mark were called inactive. Activity calls are given as the source filed them.

Experiments:
Test in all cases: NCI-60 one-dose screen, 48 h (100 = growth as untreated, 0 = no growth, -100 = all killed)
Settings in all cases: 10 µM unless noted
NCI-H23 lung = test system: NCI-H23 lung
NCI-H226 lung = test system: NCI-H226 lung
NCI-H322M lung = test system: NCI-H322M lung
HOP-62 NSCLC = test system: HOP-62 NSCLC
NCI-H460 lung = test system: NCI-H460 lung
HOP-92 NSCLC = test system: HOP-92 NSCLC
NCI-H522 lung = test system: NCI-H522 lung
A549/ATCC NSCLC = test system: A549/ATCC NSCLC
786-0 renal = test system: 786-0 renal
COLO 205 colon = test system: COLO 205 colon
DU-145 prostate = test system: DU-145 prostate
K-562 leukemia = test system: K-562 leukemia
MALME-3M melanoma = test system: MALME-3M melanoma
MDA-MB-231 breast = test system: MDA-MB-231 breast
RXF 393 renal = test system: RXF 393 renal
SF-268 CNS = test system: SF-268 CNS
SF-295 CNS = test system: SF-295 CNS
SF-539 CNS = test system: SF-539 CNS
UACC-257 melanoma = test system: UACC-257 melanoma
M14 melanoma = test system: M14 melanoma

Structure (SMILES)	growth (NCI-H23 lung) [%]	growth (NCI-H226 lung)	growth (NCI-H322M lung)	growth (HOP-62 NSCLC)	growth (NCI-H460 lung)	growth (HOP-92 NSCLC)	growth (NCI-H522 lung)	growth (A549/ATCC NSCLC)	growth (786-0 renal)	growth (COLO 205 colon)	growth (DU-145 prostate)	growth (K-562 leukemia)	growth (MALME-3M melanoma)	growth (MDA-MB-231 breast)	growth (RXF 393 renal)	growth (SF-268 CNS)	growth (SF-295 CNS)	growth (SF-539 CNS)	growth (UACC-257 melanoma)	growth (M14 melanoma)
CCOC(=O)c1c(C)nc2c(c1N)CC(=O)N2Cc1cc(OC)c(OC)c(OC)c1	39.7	70.5%	81.3%	32.5%	17.6%	62.6%	33.2%	40.7%	66.2%	20.4%	80.6%	14.6%	45%	55.3%	73.2%	69.5%	39.5%	66.2%	53%	28.1%
COc1cc(C(=O)C(=O)c2cc(OC)c(O)c(OC)c2)cc(OC)c1O	101	91%	94.4%	93.2%	101%	91.7%	89.6%	99.5%	103%	105%	119%	122%	103%	97.2%	104%	99.3%	109%	97.1%	98.3%	104%
C=CC(C)(O)CC/C=C(\CO)C(=O)OC1C(C)OC(O[C@](C)(C=C)CC/C=C(\CO)C(=O)O[C@H]2C[C@@]3(C(=O)OC4OC(CO)C(O)C(O)C4OC4OC(C)C(OC5OC(CO)C(O)C5O)C(OC5OC(CO)C(O)C(O)C5O)C4O)C(CC2(C)C)C2=CCC4[C@@]5(C)CC[C@H](OC6OC(COC7OC(C)C(O)C(O)C7OC7OCC(O)C(O)C7O)C(O)C(O)C6NC(C)=O)C(C)(C)C5CC[C@@]4(C)[C@]2(C)C[C@H]3O)C(O)C1O (stereo not given in full)	11.9	2.06% (active)	-78.4% (active)	-66.9% (active)	57.8%	-46.2% (active)	-58.8% (active)	-37.5% (active)	-77.5% (active)	-69.3% (active)	-91.2% (active)	22.8%	-56.2% (active)	-29.8% (active)	-31.3% (active)	-53.4% (active)	-59.4% (active)	6.98% (active)	-53.5% (active)	-34.1% (active)
CN1CCN(CCOc2ccc(-c3cnc4c(-c5ccc(C(F)(F)F)cc5)cnn4c3)cc2)CC1	48.5	87.8%	64.3%	37.5%	-50.3% (active)	40.4%	44.4%	-41.1% (active)	-57.3% (active)	-55.7% (active)	40.7%	-36% (active)	50.4%	31.6%	32.4%	48.7%	64.4%	67.6%	8.47% (active)	-64.2% (active)
Cc1cc(C)c(-c2c(O)c(Br)c(-c3c(C)cc(C)c(Br)c3C)c(O)c2Br)c(C)c1Br	43.7	52.1%	38.1%	62%	1.57% (active)	-3.74% (active)	-70.3% (active)	18.6%	24.8%	-67.2% (active)	33.4%	15.2%	-6.91% (active)	-42.5% (active)	-48.7% (active)	31%	-10.2% (active)	22.3%	-19% (active)	29.6%
O=C(Nc1cccnc1Nc1ccc(Cl)cc1)c1cn(Cc2ccc(F)cc2)nn1	99.4	94.2%	98.5%	112%	107%	102%	91.1%	103%	86.9%	124%	106%	108%	117%	83.9%	98.7%	103%	96.6%	94.5%	105%	101%
CC(C(=O)O)n1c(O)c(C=Nc2cccnc2)sc1=S (stereo not given)	99.1	85.3%	93.1%	89.5%	100%	86%	89.2%	92.4%	95.5%	107%	97%	89%	98.8%	86.3%	88.7%	87.7%	101%	98.1%	103%	95.3%
